Experimental data as given in PubChem BioAssay (NCI).
This is part of a sample that, as a whole, favours compounds with a hit. Of some 83,000 tested, about 20% had one in any assay.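 How to read the values: 0–100, growth inhibition (40 = 60% inhibited); 0, no net growth; -100 to 0, cell death (-40 = 40% of starting cells died; -100 = all dead).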

Key:
Assay in all cases: NCI-60 one-dose screen, 48 h (100 = growth as untreated, 0 = no growth, -100 = all killed)
Conditions in all cases: 10 µM unless noted; active means growth percent below 10; inactive means the rest
NCI-H23 lung = tested on: NCI-H23 lung
HOP-62 NSCLC = tested on: HOP-62 NSCLC
NCI-H460 lung = tested on: NCI-H460 lung
HOP-92 NSCLC = tested on: HOP-92 NSCLC
NCI-H522 lung = tested on: NCI-H522 lung
A549/ATCC NSCLC = tested on: A549/ATCC NSCLC
786-0 renal = tested on: 786-0 renal
COLO 205 colon = tested on: COLO 205 colon
DU-145 prostate = tested on: DU-145 prostate
K-562 leukemia = tested on: K-562 leukemia
MALME-3M melanoma = tested on: MALME-3M melanoma
MDA-MB-231 breast = tested on: MDA-MB-231 breast
RXF 393 renal = tested on: RXF 393 renal
SF-268 CNS = tested on: SF-268 CNS
SF-295 CNS = tested on: SF-295 CNS
SF-539 CNS = tested on: SF-539 CNS
UACC-257 melanoma = tested on: UACC-257 melanoma
M14 melanoma = tested on: M14 melanoma
NCI-H322M lung = tested on: NCI-H322M lung

Measured: growth

O=S(OO)c1cc(Cl)c(O)c(Cl)c1 (centres undefined)
inactive: NCI-H23 lung 101% | HOP-62 NSCLC 105% | NCI-H460 lung 102% | HOP-92 NSCLC 92.1% | NCI-H522 lung 102% | A549/ATCC NSCLC 94.7% | 786-0 renal 97.1% | COLO 205 colon 117% | DU-145 prostate 113% | K-562 leukemia 107% | MALME-3M melanoma 115% | MDA-MB-231 breast 110% | RXF 393 renal 106% | SF-268 CNS 103% | SF-295 CNS 94.3% | SF-539 CNS 95.7% | UACC-257 melanoma 99.6% | M14 melanoma 107%

C[C@]12CC[C@H]3[C@@H](C[C@@H]4SC(Nc5ccccc5)=N[C@@]45C/C(=N/O)CC[C@]35C)[C@@H]1CCC2=O
inactive: NCI-H23 lung 79.5% | NCI-H322M lung 94.5% | HOP-62 NSCLC 94% | NCI-H460 lung 56.4% | HOP-92 NSCLC 107% | NCI-H522 lung 71.5% | A549/ATCC NSCLC 88.9% | 786-0 renal 18.4% | COLO 205 colon 97% | DU-145 prostate 29.8% | K-562 leukemia 12.5% | MALME-3M melanoma 83.8% | MDA-MB-231 breast 78.2% | RXF 393 renal 28.8% | SF-268 CNS 57.7% | SF-295 CNS 55.7% | SF-539 CNS 44.2% | UACC-257 melanoma 99.9% | M14 melanoma 68.5%

Cc1cc(N)ccc1N
inactive: NCI-H23 lung 105% | NCI-H322M lung 95% | HOP-62 NSCLC 93.9% | NCI-H460 lung 106% | HOP-92 NSCLC 95.1% | NCI-H522 lung 106% | A549/ATCC NSCLC 98.2% | COLO 205 colon 120% | DU-145 prostate 115% | K-562 leukemia 105% | MALME-3M melanoma 105% | RXF 393 renal 103% | SF-268 CNS 103% | SF-295 CNS 108% | SF-539 CNS 95.8% | UACC-257 melanoma 97.2% | M14 melanoma 104%

CCOC(=O)C1C(C=C(C)C)C1(C)C (centres undefined)
inactive: NCI-H23 lung 101% | NCI-H322M lung 140% | HOP-62 NSCLC 98.7% | NCI-H460 lung 103% | HOP-92 NSCLC 84.6% | NCI-H522 lung 97.5% | A549/ATCC NSCLC 98.9% | 786-0 renal 105% | COLO 205 colon 109% | DU-145 prostate 108% | K-562 leukemia 155% | MALME-3M melanoma 140% | MDA-MB-231 breast 106% | RXF 393 renal 114% | SF-268 CNS 101% | SF-295 CNS 101% | SF-539 CNS 93.5% | UACC-257 melanoma 106% | M14 melanoma 106%

CNC(=O)Oc1ccc(Cl)cc1SSc1cc(Cl)ccc1OC(=O)NC
inactive: NCI-H23 lung 65.4% | NCI-H322M lung 103% | HOP-62 NSCLC 95.2% | NCI-H460 lung 60.1% | HOP-92 NSCLC 42.7% | NCI-H522 lung 51.2% | A549/ATCC NSCLC 103% | 786-0 renal 110% | COLO 205 colon 110% | DU-145 prostate 96.7% | K-562 leukemia 63.1% | MALME-3M melanoma 78.2% | MDA-MB-231 breast 78.3% | RXF 393 renal 107% | SF-268 CNS 65.8% | SF-295 CNS 75.7% | SF-539 CNS 98.2% | UACC-257 melanoma 79% | M14 melanoma 112%

O=P1(N(CCCl)CCCl)NCCCO1 (centres undefined)
inactive: NCI-H23 lung 112% | NCI-H322M lung 104% | HOP-62 NSCLC 105% | NCI-H460 lung 104% | HOP-92 NSCLC 131% | NCI-H522 lung 109% | 786-0 renal 104% | COLO 205 colon 116% | DU-145 prostate 124% | K-562 leukemia 104% | MALME-3M melanoma 96.5% | MDA-MB-231 breast 107% | RXF 393 renal 110% | SF-268 CNS 117% | SF-295 CNS 107% | SF-539 CNS 110% | UACC-257 melanoma 109% | M14 melanoma 101%

O=C(O)c1ccccc1N(CCO)CCCl
inactive: NCI-H23 lung 99% | NCI-H322M lung 90.3% | HOP-62 NSCLC 95.1% | NCI-H460 lung 111% | HOP-92 NSCLC 79.3% | NCI-H522 lung 93.3% | A549/ATCC NSCLC 98.1% | 786-0 renal 107% | COLO 205 colon 100% | DU-145 prostate 103% | K-562 leukemia 100% | MALME-3M melanoma 87.1% | MDA-MB-231 breast 112% | RXF 393 renal 102% | SF-268 CNS 103% | SF-295 CNS 99.8% | SF-539 CNS 84.6% | UACC-257 melanoma 99% | M14 melanoma 96%
